Measurements taken from PubChem BioAssay (NCATS).
Inconclusive results are not listed. Calls of active or inactive are those of the source. Calls follow the shape of the dose curve; as a rule, active = well fitted curve in the direction sought with a large enough effect; inconclusive = small, poorly fitted or top-dose-only effect, or another doubt; inactive = no such curve, though single readings can be large; an effect the other way counts as inactive or inconclusive.

Columns and labels:
[1] = qHTS to identify inhibitors of the type 1 interferon - major histocompatibility complex class I in skeletal muscle: primary screen against the NCATS Pharmaceutical Collection (AID 1347407);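 also: luminescence of HiBiT knocked into endogenous HLA-B as interferon-induced MHC class I level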
In short: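 Immortalized human myoblasts (C25cl48) with HiBiT knocked into endogenous HLA-B*08:01 were stimulated with 4 ng/ml IFN-beta and treated with compounds (8-point, 1:5, top 46 uM final) for 24 h at 37 C; HiBiT lytic luminescence read.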

[2] = qHTS for inhibitors of adenylyl cyclases using a fission yeast platform: a pilot screen against the NCATS LOPAC library (AID 1347410)
In short: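 S. pombe CHP2027 (AC9-GNAS-PDE4D2) carrying a PKA-repressed fbp1-GFP reporter was exposed to LOPAC compounds (final up to 57 µM) for 18 h at 30C in the dark, in EMM with histidine, lysine and uracil; GFP gain-of-signal read by laser scanning cytometry.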

[3] = target: Protein phosphatase 1D (Homo sapiens) (UniProt O15297); test: RapidFire Mass Spectrometry qHTS Assay for Modulators of WT P53-Induced Phosphatase 1 (WIP1) (AID 1347424);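 also: amount of dephosphorylated VEPPL-S-QETFS peptide product formed by WIP1; series mostly up to about 63 µM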
In short: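 WIP1 (10 nM final) was preincubated 1 h at room temperature with compounds in Tris-HCl pH 7.5, 30 mM MgCl2, TCEP, EGTA, BSA; 2 uM VEPPL-pS-QETFS phosphopeptide was added for 5 min, quenched with formic acid, and dephosphorylated product quantified by RapidFire MS.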

[4] = target: Protein phosphatase 1D (Homo sapiens) (UniProt O15297); test: Rhodamine-PBP qHTS Assay for Modulators of WT P53-Induced Phosphatase 1 (WIP1) (AID 1347425)
In short: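 Read-out: Rhodamine-PBP fluorescence (ex 525/em 598 nm) for released Pi, read each minute for 11 min after adding 10 uM VEPPL-pS-QETFS; signal taken as f1 minus pre-substrate f0. Enzyme 5 nM WIP1 with 1 hr room-temperature compound preincubation.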

[5] = Validation qHTS assay for inhibitors of Activation Induced Cytidine Deaminase (AID): UDG Counterscreen signal (AID 1347427)
In short: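 Counterscreen read of UDG activity (2 U/mL, 4/3x) in the FRET deamination format with AID (1 uM, 4/3x), DJC20/DJC23 substrates (250 nM, 4x), 4 h at room temperature. NaOH stop, fluorescence at 560 ex/665 em.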

[6] = target: Single-stranded DNA cytosine deaminase (Homo sapiens) (UniProt Q9GZX7); test: Validation qHTS assay for inhibitors of Activation Induced Cytidine Deaminase (AID): AID signal (AID 1347429)
In short: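 AID and UDG were combined and compounds added at final up to 114 uM, then DJC20/DJC23 FRET substrate was added for 4 hr at room temperature. NaOH was then added for 30 min before fluorescence was read at 540/590 nm.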

[7] = Primary qHTS for inhibitors of La Crosse Virus (LACV) - induced cell death in SH-SY5Y cells (AID 1508616);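 also: top concentration of the series differs between compounds; higher means more rescue of cells from virus-induced death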
In short: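 Luminescent ATP readout (ATPLite 1step, 5 min room temperature) measured rescue from LACV-induced death after 6 days of infection at 0.01 MOI; normalized to infected DMSO wells and uninfected DMSO wells.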

[8] = target: Calcium and integrin-binding protein 1 (Homo sapiens) (UniProt Q99828); test: Validation qHTS for Identification of Calcium Integrin Binding protein 1 (CIB1) Competitor (AID 1508618)
In short: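 CIB1-GST (1 uM final) in 5 mM HEPES pH 7.4, 125 mM NaCl, 5 mM CaCl2, 0.01% Tween20 was preincubated 15 min at room temperature with compound (up to 114 uM), then FITC-alphaIIb peptide (100 nM) added for 15 min; fluorescence polarization read.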

[9] = target: Calcium and integrin-binding protein 1 (Homo sapiens) (UniProt Q99828); test: Primary qHTS for Identification of Calcium Integrin Binding Protein 1 (CIB1) Competitor (AID 1508620);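 also: GST tagged CIB1 binding a fluorescein labelled alphaIIb integrin peptide tracer; top concentration of the series differs between compounds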
In short: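 Fluorescence polarization competition: CIB1-GST (1 uM final) preincubated with compound 15 min at room temperature, then FITC-labeled alphaIIb peptide (100 nM final) added for another 15 min. Polarization read at Ex 480/Em 540.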

[10] = qHTS to identify inhibitors of the type 1 interferon - major histocompatibility complex class I in skeletal muscle: primary screen against the NCATS LOPAC collection (AID 1347405);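 also: lytic HiBiT luminescence reporting HLA-B protein level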
In short: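 Immortalized human C25cl48 myoblasts with HiBiT knocked into endogenous HLA-B*08:01 were stimulated with 4.0 ng/ml IFN-beta and given compounds in a 7-point, 1:4.3 titration from 46 uM final; after 24 hrs, lytic HiBiT luminescence was read.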

[11] = qHTS to identify inhibitors of the type 1 interferon - major histocompatibility complex class I in skeletal muscle: primary screen against the NCATS Mechanism Interrogation Plate v5.0 (MIPE) Libary (AID 1347411); also: nearly all actives have a fitted effect of over 65% in size; also: potency is read from the fitted curve at half-maximal effect
In short: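 Immortalized human C25cl48 myoblasts with HiBit knocked into endogenous HLA-B*08:01 were stimulated with 4.0 ng/ml IFN-beta and exposed to compounds (11-point 1:3 titration, top 46 uM final) for 24 hrs at 37 C; HiBiT lytic luminescence measured.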

Measured: Potency

Protein phosphatase 1D (Homo sapiens), sequence (O15297 whole entry, looked up): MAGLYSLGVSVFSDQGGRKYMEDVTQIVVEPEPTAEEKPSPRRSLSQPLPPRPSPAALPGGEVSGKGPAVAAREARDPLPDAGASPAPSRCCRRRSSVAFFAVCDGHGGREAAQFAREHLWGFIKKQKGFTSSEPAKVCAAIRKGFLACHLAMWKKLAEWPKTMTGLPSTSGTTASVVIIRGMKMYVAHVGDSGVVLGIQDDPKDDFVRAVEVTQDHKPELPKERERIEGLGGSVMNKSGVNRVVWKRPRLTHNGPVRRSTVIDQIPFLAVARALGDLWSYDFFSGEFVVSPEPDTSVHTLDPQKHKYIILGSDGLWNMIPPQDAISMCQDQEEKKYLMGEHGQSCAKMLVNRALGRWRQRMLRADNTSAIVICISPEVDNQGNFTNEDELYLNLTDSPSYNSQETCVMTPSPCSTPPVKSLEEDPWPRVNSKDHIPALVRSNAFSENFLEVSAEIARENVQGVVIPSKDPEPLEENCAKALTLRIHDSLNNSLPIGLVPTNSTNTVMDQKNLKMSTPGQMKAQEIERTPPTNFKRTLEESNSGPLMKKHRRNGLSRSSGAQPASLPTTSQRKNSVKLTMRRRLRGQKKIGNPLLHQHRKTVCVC
Single-stranded DNA cytosine deaminase (Homo sapiens), sequence (Q9GZX7 whole entry, looked up): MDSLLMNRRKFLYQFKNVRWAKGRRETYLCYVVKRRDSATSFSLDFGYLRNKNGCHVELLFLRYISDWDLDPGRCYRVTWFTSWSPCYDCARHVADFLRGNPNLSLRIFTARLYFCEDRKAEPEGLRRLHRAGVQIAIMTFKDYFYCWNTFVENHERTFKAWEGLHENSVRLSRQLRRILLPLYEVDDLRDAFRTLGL
Calcium and integrin-binding protein 1 (Homo sapiens), sequence (Q99828 whole entry, looked up): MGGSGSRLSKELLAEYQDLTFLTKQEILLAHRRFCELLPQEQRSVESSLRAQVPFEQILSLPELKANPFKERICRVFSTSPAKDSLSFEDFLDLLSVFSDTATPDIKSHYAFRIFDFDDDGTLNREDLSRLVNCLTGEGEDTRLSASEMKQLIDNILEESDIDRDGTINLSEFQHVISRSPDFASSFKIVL

Fc1ccc([C@@H]2CCNC[C@H]2COc2ccc3c(c2)OCO3)cc1
not listed: [10] | [11]
inactive: all other assays above

OCCN1CCN(CCCN2c3ccccc3Sc3ccc(C(F)(F)F)cc32)CC1
not listed: [8] | [10] | [11]
inactive: all other assays above

CC1(C)O[C@H]2CC(=O)OC[C@]23[C@H]2CC[C@@]4(C)[C@H](c5ccoc5)OC(=O)[C@H]5O[C@]54[C@]2(C)C(=O)C[C@@H]13
inactive: [1] | [3] | [4] | [9]

COc1cc2nc(N3CCN(C(=O)C4COc5ccccc5O4)CC3)nc(N)c2cc1OC (configuration not stated)
not listed: [1] | [11]
inactive: all other assays above

C[C@@H]1CC(=O)NN=C1c1ccc(NN=C(C#N)C#N)cc1
active: [11] 18.6 µM
inactive: [1] | [3] | [7] | [9]

CCC1(c2ccccc2)C(=O)NCNC1=O
inactive: [3] | [4] | [7] | [8] | [9]

Clc1ccccc1C(c1ccccc1)(c1ccccc1)n1ccnc1
not listed: [1] | [8] | [10] | [11]
inactive: all other assays above

CC(=O)OCC(CCn1cnc2cnc(N)nc21)COC(C)=O
not listed: [1] | [5] | [6]
inactive: all other assays above

Cn1c(=O)c2c(ncn2C)n(C)c1=O
inactive: [3] | [4] | [5] | [6] | [7]

CCCCc1oc2ccccc2c1C(=O)c1cc(I)c(OCCN(CC)CC)c(I)c1
not listed: [10] | [11]
inactive: all other assays above

CC1(CN2CCC(n3c(=O)[nH]c4ccccc43)CC2)OCc2ccccc2-n2cccc21 (configuration not stated)
inactive: [1] | [11] | [3] | [4] | [7] | [9]

CN(C)C(=N)N=C(N)N
inactive: [1] | [3] | [4] | [7] | [9]

CN(CCOc1ccc(NS(C)(=O)=O)cc1)CCc1ccc(NS(C)(=O)=O)cc1
inactive: [2] | [3] | [4] | [7] | [8] | [9]

O=c1c(O)c(-c2ccc(O)c(O)c2)oc2cc(O)cc(O)c12
not listed: [4] | [8] | [10]
inactive: all other assays above

COc1cc2c(c(OC)c1OC)-c1ccc(OC)c(=O)cc1[C@@H](NC(C)=O)CC2
not listed: [10] | [11]
inactive: all other assays above

COc1ccc(CCN(C)CCCC(C#N)(c2ccc(OC)c(OC)c2)C(C)C)cc1OC (configuration not stated)
inactive: [2] | [3] | [4]

O=C(C1CCCCC1)N1CC(=O)N2CCc3ccccc3C2C1 (configuration not stated)
inactive: [3] | [4] | [7] | [8] | [9]

CS(=O)(=O)CCNCc1ccc(-c2ccc3ncnc(Nc4ccc(OCc5cccc(F)c5)c(Cl)c4)c3c2)o1
inactive: [3] | [4] | [7] | [9]
active: [11] 33 µM

CC(COc1ccccc1)N(CCCl)Cc1ccccc1 (configuration not stated)
not listed: [2] | [8] | [10]
inactive: all other assays above

Cc1ccccc1N1C(=O)c2cc(S(N)(=O)=O)c(Cl)cc2NC1C (configuration not stated)
not listed: [2] | [8] | [10]
inactive: all other assays above
